Bioassay records from PubChem.
3CLpro inhibitor: SARS-CoV 3CLpro protease inhibition; 290,000 compounds, 0.14% hits; inhibition, % at 6 µM; recombinant SARS-CoV 3CLpro, quenched FRET peptide cleavage; P0C6X7; in the data active means inhibition above about 12%
PrPC surface inh: cell surface PrPC inhibition, primary TR-FRET screen | inhibition, % at 13.8 µM | TR-FRET read-out | 370,000 compounds, 0.43% hits | P04156 | AID 720596; in the data active means inhibition above about 24%; further: 0% = median of the test wells and 100% = reference compound wells
CCHF vOTU inh: CCHFV vOTU protease inhibition | Pep-AMC fluorescence | inhibition, % at 11.5 µM | 370,000 compounds, 0.55% hits | AID 651958; in the data active means inhibition above about 30%; further: 0% = vehicle wells with enzyme and 100% = no enzyme wells
PrP UTR inh: suppresses PrP 5' UTR mRNA reporter expression; cell-based PrP 5' UTR mRNA reporter, plate reader; inhibition, % (concentration not given with the values); 340,000 compounds, 0.35% hits; in the data active means inhibition above about 52%; further: 0 = median of the neutral control wells
PrP UTR cherry: prion 5' UTR mRNA inhibition, cherry-pick retest; shares compounds with PrP UTR inh; cell-based prion protein 5' UTR reporter, plate reader; inhibition, % at 2.5 µM; 1,100 compounds, 48% hits; in the data active means inhibition above about 54%
Active calls of the source: *; ? = inconclusive; · = not tested or not shown. Hits are enriched below; roughly 1.3% of the tested compounds scored in any of these assays.

SMILES	3CLpro inhibitor	PrPC surface inh	CCHF vOTU inh	PrP UTR inh	PrP UTR cherry
C[C@@H]1O[C@@H](O[C@@H]2C=C3CCC4C(CC[C@]5(C)[C@@H](c6ccc(=O)oc6)CC[C@]45O)[C@@]3(C)CC2)[C@H](O)[C@H](O)[C@H]1O (stereo partly specified)	·	-6.0	-4.1	94.0*	94.4*
C/C(=N\NC(N)=O)c1ccc(Cl)cc1	-3.9	4.4	13.7	-5.7	·
Cc1ccc(Nc2nc(-c3ccccc3)c(CC(=O)O)s2)cc1	2.0	5.3	-0.2	-37.8	·
CCC1CCCCN1C(=S)NC(=O)c1ccc(F)c(S(=O)(=O)N2CCOCC2)c1 (stereo unspecified)	6.1	4.8	2.8	59.5*	4.9
O=C1NC(=O)/C(=C/c2cccc([N+](=O)[O-])c2)N1	3.3	-29.4	-1.7	7.9	·
CCC(=O)N1CCC1(C)C(=O)Nc1ccc(F)cc1 (stereo unspecified)	·	-6.5	-3.9	·	·
COc1ccccc1-c1n[nH]c(=S)n1N	1.1	-2.3	7.4	-3.4	·
COc1ccc(/C=C2\SC(=S)N(CCCC(=O)NNC(=O)c3ccccc3O)C2=O)cc1	3.2	0.3	-3.1	59.6*	73.7*
CCN(CC)S(=O)(=O)c1ccc(-c2nnc(SCC(=O)Nc3ccc(OC)cc3)o2)cc1	-0.3	-0.7	10.5	-4.1	·
O=C1NC(Cc2ccccc2)C(=O)N1Cc1cc([N+](=O)[O-])cc2c1OCOC2 (stereo unspecified)	2.2	-0.6	3.1	70.9*	-10.0
Cc1[nH]nc2ccc(-c3cncc(OC[C@@H](N)Cc4c[nH]c5ccccc45)c3)cc12	·	·	·	95.1*	91.1*
COc1cccc(CNC(=O)c2ccc3c(c2)N(C)CCS3)c1OC	0.8	13.2	-99.5	58.9*	-30.2
O=C(c1ccc(CS(=O)(=O)c2ccc(Br)cc2)o1)N1CCOCC1	0.3	-3.4	0.7	-16.8	·
O=C(CSc1ccccc1F)NNC(=O)c1cncc(Br)c1	·	4.3	7.5	-19.1	·
O=C(c1cc([N+](=O)[O-])ccc1N1CCOCC1)N1CCN(c2ccccc2)CC1	-1.0	3.6	7.7	81.0*	92.5*
CNc1cc(-n2nc(C)cc2-c2ccccc2)ncn1	-2.9	-4.3	-0.6	-115.3	·
Cc1cccc(C)c1OCc1n[nH]c(=S)o1	-1.7	1.4	1.6	73.2*	-25.5
COc1ccc(OC)c(-c2nnc3n2N=C(c2ccc(OC)c(OCC4CC4)c2)CS3)c1	·	·	·	67.3*	93.1*
Cc1cc(C(=O)OCC(=O)Nc2cc(S(=O)(=O)N(C)C)ccc2Cl)c2ccccc2n1	4.7	-1.4	0.1	-20.0	·
O=Cc1ccc2noc(-c3ccc(Cl)cc3)c2c1	1.5	1.7	1.2	-36.5	·
Cc1ccc(NC(=O)CN2C(=O)S/C(=C\c3cccn3-c3cccc(C(=O)O)c3)C2=O)c(C)c1	1.9	·	·	-9.7	·
CC1CCCN(c2ccc(C(=O)Nc3nnc(C4CC4)s3)cc2[N+](=O)[O-])C1 (stereo unspecified)	-1.9	1.4	8.2	0.4	·
C=CCn1c(COc2ccccc2)nnc1SCC(=O)c1ccc(-c2ccccc2)cc1	·	-11.0	8.4	·	·
COc1ccccc1NC(=O)c1cc(C(=O)O)ccc1C(=O)O	-2.6	-1.1	-11.3	-0.8	·
O=C(Nc1ccccn1)c1cc2ccccc2o1	-3.9	-7.3	-1.8	58.7*	57.4*
SMILES	3CLpro inhibitor	PrPC surface inh	CCHF vOTU inh	PrP UTR inh	PrP UTR cherry
Cc1ccccc1C(=O)N1CCC(C(=O)Nc2nccs2)CC1	2.3	-4.1	-0.6	88.0*	-16.8
CCN1CCN(c2nc(Nc3cccc(OC)c3)nc(N)c2[N+](=O)[O-])CC1	-2.3	-20.6	4.9	-5.1	·
Cn1cccc1/C=C1\SC(=Nc2ccc(O)cc2)NC1=O	-2.1	2.5	4.8	68.8*	82.3*
O=C(N/N=C/c1cc2c(cc1Br)OCO2)c1cccnc1	2.3	-8.3	-3.2	62.2*	-14.1
CC(Oc1ccc(F)cc1)C(O)CCN(C)C (stereo unspecified)	0.0	7.7	7.5	73.7*	-11.7
CCCCCC(=O)NC(CC(=O)OC)c1ccc2c(c1)OCO2 (stereo unspecified)	0.6	1.7	1.7	-45.0	·
CN1CCN(c2ccc(NC(=O)N3CCc4ccccc43)cc2)CC1	-1.6	0.2	0.4	63.6*	?
CC1=CC(C)(C)n2c(O)c(N=NC(N)=S)c3c(C)c(C)cc1c32	-0.2	1.9	-4.2	1.0	·
O=C(Cc1cccs1)N/N=C/c1ccco1	2.3	6.5	-6.5	-18.5	·
CCc1ccc(Nc2nnc(SCC(=O)NC(=O)CN3CCCC3=O)s2)cc1	·	-5.6	8.3	-13.3	·
C=CCNC(=O)C1CCN(C(=O)c2ccc(-c3ccccc3)cc2)CC1	4.0	-5.6	-9.2	60.0*	?
O=C(Nc1cnn(Cc2ccc(Cl)cc2)c1)c1cccs1	-2.2	22.3	3.1	-19.5	·
C/C(N)=C(/C#N)C(=O)CSc1nc2ccccc2c(=O)n1Cc1ccc(F)cc1	-0.4	-1.7	-0.9	·	·
O=C(c1ccc2c3c(cccc13)CC2)C1CCCN(Cc2ccc(OCCO)cc2)C1 (stereo unspecified)	-1.1	-7.2	-56.7	87.1*	-18.1
CCCCCN(C(=O)CCc1cn(CCCCC)c2ccccc12)c1ccc(Oc2cccnc2)cc1	·	9.4	10.9	·	·
Cc1ccc(S(=O)(=O)N(C)C)cc1NC(=S)NCCCn1ccnc1	5.8	-3.1	-12.2	-36.9	·
Cn1cccc1/C=C1\SC(=Nc2ccccc2)NC1=O	8.0	8.9	6.2	-71.5	·
Cc1cccc(C(=O)NNC(=O)C23CC4CC(CC(C4)C2)C3)c1O	3.4	6.4	-4.4	-8.8	·
CCN1/C(=C\C=C\C2=[N+](CC)c3ccccc3C2(C)C)C(C)(C)c2ccccc21	-10.7	·	·	63.2*	67.1*
COc1ccccc1-c1nnc2n1N=C(c1ccc(O)c(O)c1)CS2	2.3	·	·	60.7*	89.9*
O=C1OCC2=C1C(c1ccc(F)cc1)c1cc3c(cc1N2)OCCO3 (stereo unspecified)	1.3	9.5	-95.8	53.6*	87.9*
CCCc1cc(=O)oc2cc(OCC(=O)NCC3CCC(C(=O)O)CC3)ccc12 (stereo unspecified)	-3.5	-0.1	-7.6	-15.4	·
O=C1CCCC2=C1C(c1cccs1)n1ncnc1N2 (stereo unspecified)	1.0	-3.6	-14.0	-82.2	·
CN(C)c1ccc2c(c1)OC(N)=C(C#N)C2c1cccc(F)c1 (stereo unspecified)	-2.9	·	·	66.0*	90.3*
Cc1cc(C2=NNC(=NC3CC3)SC2)c(C)n1-c1ccccc1	5.2	5.0	5.3	94.5*	94.3*
Cc1cccc(-c2noc(-c3ccccc3C(=O)NCc3ccco3)n2)c1	-2.5	0.0	-8.6	-42.8	·
O=C(NNC(=O)c1ccccc1F)c1ccc(S(=O)(=O)N2CCCCC2)cc1	·	-3.4	10.6	-9.9	·
O=C(N/N=C/c1ccccc1)c1[nH]c2ccc(Br)cc2c1-c1ccccc1	0.6	15.1	15.5	58.8*	87.8*
CCOC(=O)/C=C1/N(C)c2ccccc2C1(C)C	0.6	-0.4	19.1	-13.8	·
